Compounds without any hit were thinned out: in the full panel of roughly 83,000, 20% have a hit.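 Assay: single dose, 48 h. Readout: percent growth (0 = no net growth; negative = cell death). Active: <10.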 Values without a mark were called inactive. Calls of active or inactive are those of the source.
The molecules below were run on MDA-MB-468 breast (assay: NCI-60 one-dose screen, 48 h (100 = growth as untreated, 0 = no growth, -100 = all killed)). Settings: 10 µM unless noted.

Row | SMILES | growth
1 | Cc1nn(-c2ccc([N+](=O)[O-])cc2)c2ncnc(NCCc3ccccc3)c12 | 111%
2 | CCN(CC)CCCC(C)NC(=S)N/N=C(\C)c1ccccn1 (stereo not given) | -7.86% (active)
3 | CCCCNC(=O)Oc1ccc(/C(=C(\C)c2ccccc2)c2ccc(OCCN3CCCCC3)cc2)cc1 | 66.8%
4 | CCC(C)(CC)c1ccc(O)c(C)c1 | 101%
5 | O=C(NC1CCN(Cc2ccccc2)CC1)c1cc(-c2cccnc2)nc2ccc(Cl)cc12 | 54.7%
6 | Cc1ccc(C)c(NC(=O)c2sc3c(=O)[nH]cnc3c2C)c1 | 67.2%
7 | Brc1ccc(/C=C(/C2=NCCN2)n2ccc3ccccc32)cc1 | 50.8%
8 | COc1ccc2c(c1)N(CCO)C1=C(C(=O)OC1)C2c1ccccc1 (stereo not given) | -14.2% (active)
9 | COC(=O)/C(=C\c1c(-c2ccccc2)[nH]c2ccccc12)S(C)(=O)=O | 36.3%
10 | c1ccc2c(NCCCn3ccnc3)c3oc4ccccc4c3nc2c1 | -8.65% (active)
11 | C=CCN1C(=O)/C(=c2\sc3n(c2=O)C2C(NN=3)N(CC)C(=O)N2CC)c2ccccc21 (stereo not given) | 16.3%
12 | COc1ccc(C2c3ccc4ccccc4c3Oc3nc(C)[nH]c(=O)c32)cc1 (stereo not given) | 111%
13 | CCOC(=O)c1cc(C(=O)c2ccc(OC)cc2)n2ccc(/C=C/c3cc[n+](CC(=O)c4ccc(OC)cc4)cc3)cc12 | -38.2% (active)
14 | CN(C)c1oc(C2OC2c2ccccc2)nc1C#N (stereo not given) | 90.3%
15 | CN1C(=O)N(C)C2C1NN=c1s/c(=C\c3ccccc3)c(=O)n12 (stereo not given) | 23.8%

— PubChem BioAssay (NCI)
